Hits are enriched below; roughly 6.8% of the tested compounds scored in any of these assays.
Spn DPM-DC inh – S. pneumoniae DPM-DC inhibitors, primary screen, biochemical, PK/LDH-coupled NADH fluorescence | AID 556, 2006 | actives 0.49% (n = 65,000) | calls only at 10 µM | purified DPM-DC;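 active = the 320 compounds with the highest percent inhibition in the single-dose primary screen, excluding strongly autofluorescent ones, cut at about 32% in these data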;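 also: kinetic rate of NADH fluorescence loss reporting ADP formed by the decarboxylase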
A340 absorber – compound light absorbance at 340 nm, profiling panel, artefact control, biochemical, MLSMR library, data from PS, PMK, MK assays. compound absorbance at 340 nm, fold over control. fold change at 10 µM. 65,000 tested, under 10 active. AID 708, 2007;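 active = at 10 µM dose, initial 340 nm absorbance at least 2 fold that of control wells; inactive = change under 2 fold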;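 also: initial absorbance extrapolated from kinetic A340 decline of NADH oxidation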
Fluor 339 460 – intrinsic fluorescence of library compounds, ex339/em460 – biochemical, MLSMR library, data from DPM-DC assay, artefact control, profiling panel | compound autofluorescence, ex339/em460 nm, NADH buffer; active compounds read high; 1 = no-compound wells, NADH background | actives 5.5% (n = 65,000) | fluorescence fold increase at 10 µM | AID 709, 2007;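 active = at 10 µM, mean starting fluorescence two-fold or more over control wells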;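 also: signal is the first read of a kinetic run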
NADH enzymes – inhibitors of PK/LDH coupling enzymes, profiling panel, artefact control, biochemical, MLSMR library | AID 774, 2007 | coupled PK/LDH NADH assays, four targets | actives 0.02% (n = 65,000) | IC50, µM (highest dose often 10 µM);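 active = single-dose screening hits from any of four coupled enzyme assays that gave an IC50 when retested across doses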;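 also: the DPM-DC format reads NADH fluorescence rather than 340 nm absorbance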
PMK inhibit – S. pneumoniae PMK inhibitors, primary screen, biochemical, mevalonate pathway, pilot trial included; AID 539, 2006; inhibition, % at 10 µM; actives 0.49% (n = 65,000); purified PMK, PK/LDH-coupled NADH absorbance 340 nm; phosphomevalonate kinase (Streptococcus pneumoniae D39);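 active = top-ranked compounds by inhibition in the single 10 µM screen, taking a fixed number of the strongest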
Spn MK inh – S. pneumoniae MK inhibitors, primary screen, biochemical, PK/LDH-coupled NADH absorbance; mevalonate kinase [Streptococcus pneumoniae D39]; purified MK, PK/LDH-coupled NADH absorbance 340 nm; inhibition, % at 10 µM; actives 0.48% (n = 65,000);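 active = ranked among the strongest by inhibition in the single 10 µM screen, a fixed top-ranked set picked for dose follow-up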
Numbers stand for hits; – = inactive; · = no result given; + = active, no number; ! = not confirmed by another sample.

SMILES	Spn DPM-DC inh	A340 absorber	Fluor 339 460	NADH enzymes	PMK inhibit	Spn MK inh
CCN(CC)CCNc1nc(-c2ccco2)c2c(c1C#N)CC(C)(C)OC2	·	–	2.3	–	–	–
COCCSc1ccccc1C(=O)Nc1nncs1	–	–	–	–	–	–
c1ccc2oc(-c3nn4c(Cn5cnc6ccccc65)nnc4s3)cc2c1	–	–	2.2	–	–	–
O=C(O)c1ccc(S(=O)(=O)NC2CCCc3ccccc32)cc1 (centres undefined)	–	–	–	–	–	–
Fc1cccc(-n2c(-c3ccco3)nc3nc4ccccc4nc32)c1	·	–	3.59	–	–	–
CC(=O)Nc1c(O)n(C)c2ccccc12	–	–	–	–	+	–
COc1ccc(CNC(=O)CSc2nnnn2-c2ccc(O)cc2)cc1	–	–	–	–	–	–
CCC(Sc1nccn1C)C(=O)Nc1nnc(C)s1 (centres undefined)	–	–	–	–	–	–
Cc1ccc2nc3ccc(N4CCN(C)CC4)nn3c(=O)c2c1	–	–	2.3	–	–	–
CN(C)S(=O)(=O)Nc1ccc(NS(=O)(=O)N(C)C)c(S(=O)(=O)c2ccccc2)c1	–	–	–	–	–	–
Cc1occc1-c1nnc2sc(-c3ccc(-c4ccc(Cl)cc4)o3)nn12	·	–	2.1	–	–	–
COc1ccc(C(=O)n2nc(-c3ccccc3)nc2N)cc1OC	–	–	–	–	–	–
COc1ccc(CCNC(=O)c2cc3c(=O)n4cccc(C)c4nc3n(Cc3ccncc3)c2=N)cc1	–	–	–	–	–	–
Cc1ccc2c(c1)nc(NCCO)n2C	–	–	2.1	–	–	–
Oc1ccc(-c2n[nH]c(=S)n2Cc2ccccc2)cc1	–	–	–	–	–	+
CCOC(=O)C1CCN(C(=O)CNS(=O)(=O)c2cccs2)CC1	–	–	–	–	–	–
O=C(Cn1cnc2c(nnn2Cc2ccc(Cl)cc2)c1=O)NCc1ccco1	–	–	–	–	–	–
Cc1cccc(OCc2nnc(SCC(=O)Nc3ccc(C)c(Cl)c3)o2)c1	–	–	–	–	–	–
O=C(Nc1nccs1)c1ccc(COc2ccccc2Br)o1	–	–	–	–	–	–
CCn1c(=O)c2cc(C(=O)N3CCN(C(=O)c4ccco4)CC3)sc2c2ccccc21	·	–	2.1	–	–	–
CN1CCN(CCCNC(=O)Cn2ncc3c4ccccc4n(C)c3c2=O)CC1	–	–	–	–	–	–
COC(=O)c1[nH]c2ccc(C)cc2c1NC(=O)CN1CCCC(C)(C)C1	–	–	–	–	–	–
O=C(Nc1cccc2nsnc12)c1cccs1	·	–	3.6!	–	–	–
Cc1ccc(OCCNC(=O)c2ccccc2N)cc1	·	–	2.1	–	–	–
CCC(C)(C)n1nnnc1C(c1cc2cc(C)cc(C)c2[nH]c1=O)N1CCCC1 (centres undefined)	–	–	–	–	–	–
SMILES	Spn DPM-DC inh	A340 absorber	Fluor 339 460	NADH enzymes	PMK inhibit	Spn MK inh
COc1ccccc1NS(=O)(=O)c1ccc(C)c(C(=O)NCC2CCCO2)c1 (centres undefined)	–	–	–	–	–	–
Cc1onc(-c2ccccc2)c1C(=O)N1CC(C)OC(C)C1 (centres undefined)	–	–	–	–	–	–
CCN1CCN(C(=O)c2cc3c(=O)n4ccccc4nc3n2Cc2ccccc2)CC1	·	–	3.89	–	–	–
CC1=C(C(=O)N2CCOCC2)C(c2ccccc2F)C2=C(CCCC2=O)N1 (centres undefined)	·	–	2.9	–	–	–
CCOc1ccc2nc(NCCNC(=O)C(C)C)c(C)cc2c1	·	–	4.7	–	–	–
CCc1nc2ccccc2c(C(=O)OCC(=O)NCCCN2CCCC2=O)c1C	–	–	–	–	–	–
C=CCn1c(N)c(C(=O)OC(C)CC)c2nc3ccccc3nc21 (centres undefined)	·	–	2.12	–	–	–
Cc1ccccc1-n1c(SCC(=O)c2cc(C)n(C)c2C)nnc1-c1ccncc1	–	–	–	–	–	–
CCn1c(COc2cccc(OC)c2)nnc1SCC(=O)Nc1cccc(OC)c1	–	–	–	–	–	–
COc1ccc(-c2nc(C#N)c(NCc3ccccc3Cl)o2)cc1OC	·	–	4	–	–	–
COc1ccc(CCNC(=O)CC2Nc3ccccc3NC2=O)cc1 (centres undefined)	–	–	2.1	–	–	–
CCC(C)(C)n1nnnc1C(c1cccnc1)N1CCCc2ccccc21 (centres undefined)	–	–	–	–	28.0	–
NC(=O)c1oc2ccccc2c1NC(=O)c1nc2ccccc2s1	–	–	2.6	–	–	–
C=CCNc1oc(-c2cccc3ccccc23)nc1C#N	·	–	2.93	–	–	–
COC(=O)c1oc2nc(C)cc(C)c2c1N	·	–	3.9	–	–	–
O=c1[nH]c2cc3c(cc2cc1C(c1nnnn1C1CCCC1)N1CCSCC1)OCCO3 (centres undefined)	·	–	3.22	–	–	–
COc1ccc2[nH]c(=O)c3c(c2c1)OC(C)(C)C=C3	–	–	2.46	–	–	–
N#Cc1c(SCC(=O)Nc2nccs2)nc2c(c1-c1ccco1)CCCC2	–	–	–	–	–	–
O=C(O)C1=C(C(=O)Nc2ccc(F)c(Cl)c2)CCCC1	–	–	–	–	25	–
Cc1nn(-c2ccc(Cl)cc2)c2[nH]c(=O)c(CNCc3ccc4c(c3)OCO4)cc12	–	–	–	–	–	–
O=C1c2ccc(-c3nc4ccccc4o3)cc2C(=O)N1Cc1cccnc1	·	–	2.1	–	–	–
Cc1cc(C(=O)OCC(=O)N2c3ccccc3CC2C)c(C)o1 (centres undefined)	–	–	–	–	–	–
COc1cccc2cc(-c3nc(-c4cccs4)cs3)c(=O)oc12	·	–	4.6	–	–	–
CN(CC1CCCO1)S(=O)(=O)c1ccc(C(=O)Nc2nc3cc4c(cc3s2)OCO4)cc1 (centres undefined)	–	–	–	–	–	–
Cc1ccc2c(CC(=O)Nc3nc(C)cs3)coc2c1	–	–	–	–	–	–
CCCc1nc(SCC(N)=O)[nH]c(=O)c1CC	–	–	–	–	–	–
COc1cc(OC)cc(-c2nc(-c3cc4cc(C)ccc4nc3OC)no2)c1	–	–	2.6	–	–	–
Cc1nnc(SCC(=O)N2CCCCC2)s1	–	–	–	–	–	–

Screens deposited in PubChem by SRMLSC.
